# From PubChem BioAssay
# A number with no mark means an inactive call. For some assays here: Measured potencies and affinities stand elsewhere. The source made the active and inactive calls. Unless noted, how the calls were made is not given here.
# What was measured:
# [1] = antimalarial activity against Dd2 strain (AID 2302;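 active means growth inhibition above 50% at the single 2 µM test dose, taken to imply half-maximal potency below 2 µM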;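 further: 0% = DMSO untreated growth and 100% = chloroquine plus artemisinin killed control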); conditions: P. falciparum Dd2 in RBCs, LDH growth readout, 72 h; at 2 µM; active compounds read high
# [2] = HepG2 cytotoxicity, primary screen, cytotoxicity control for P. falciparum antimalarial project, cell-based, ATP luminescence (AID 2303;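 active means inhibition above 50%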;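 further: 0% = DMSO wells and 100% = digitonin-killed cells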); conditions: HepG2 viability, 24-48 h, at 10 µM, active compounds read high
# [3] = biological target: L-lactate dehydrogenase (Plasmodium falciparum (isolate CDC / Honduras)) (UniProt Q27743); test: PfLDH activity inhibition – cell lysate, 3D7 strain, counter-screen for P. falciparum growth inhibition project (AID 2304);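 further: 0% = vehicle and 100% = reference inhibitor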; conditions: P. falciparum 3D7 crude extract, LDH APAD/NBT absorbance; at 2 µM; active compounds read high
# L-lactate dehydrogenase (Plasmodium falciparum (isolate CDC / Honduras)), sequence (Q27743 whole entry, looked up): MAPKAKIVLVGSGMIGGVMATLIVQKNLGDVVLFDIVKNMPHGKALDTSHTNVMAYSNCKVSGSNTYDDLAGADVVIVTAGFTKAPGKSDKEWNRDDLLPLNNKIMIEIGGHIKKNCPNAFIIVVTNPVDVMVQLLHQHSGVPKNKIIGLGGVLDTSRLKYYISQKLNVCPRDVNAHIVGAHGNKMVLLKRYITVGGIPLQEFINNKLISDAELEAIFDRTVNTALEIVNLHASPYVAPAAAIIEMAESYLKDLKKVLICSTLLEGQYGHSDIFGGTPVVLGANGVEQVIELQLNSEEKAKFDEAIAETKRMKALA
# [4] = inhibition of 3D7 malaria parasite growth – strain 3D7 (AID 2306);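 further: 0% = DMSO wells and 100% = chloroquine plus artemisinin control wells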; conditions: P. falciparum 3D7 erythrocytic growth, LDH absorbance, 72 h; at 2 µM; active compounds read high
# [5] = biological target: Calcium-dependent protein kinase 1 (Plasmodium falciparum (isolate 3D7)) (UniProt P62344); test: PfCDPK1 kinase inhibitors, biochemical, TCAMS library (AID 1159585; cut-off not given, nearly all actives have IC50 up to about 0.98 µM;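 further: inhibitors leave more ATP so luminescence rises with inhibition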); conditions: recombinant PfCDPK1, Kinase-Glo ATP depletion luminescence
# Calcium-dependent protein kinase 1 (Plasmodium falciparum (isolate 3D7)), sequence (P62344 whole entry, looked up): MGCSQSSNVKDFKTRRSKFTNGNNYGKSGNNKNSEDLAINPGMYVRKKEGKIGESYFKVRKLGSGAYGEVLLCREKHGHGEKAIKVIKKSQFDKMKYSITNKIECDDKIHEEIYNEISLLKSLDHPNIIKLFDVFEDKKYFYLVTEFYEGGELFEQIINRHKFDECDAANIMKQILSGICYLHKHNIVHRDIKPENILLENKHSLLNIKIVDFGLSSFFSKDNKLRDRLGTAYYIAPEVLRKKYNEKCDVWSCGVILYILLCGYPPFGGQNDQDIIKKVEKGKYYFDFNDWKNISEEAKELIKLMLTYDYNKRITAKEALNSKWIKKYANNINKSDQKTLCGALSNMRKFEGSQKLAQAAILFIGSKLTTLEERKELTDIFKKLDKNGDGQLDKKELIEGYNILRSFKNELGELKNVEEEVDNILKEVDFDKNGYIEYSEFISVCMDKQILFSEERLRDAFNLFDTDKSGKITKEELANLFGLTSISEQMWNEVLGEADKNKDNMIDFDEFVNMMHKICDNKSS
# [6] = biological target: Plasmodium falciparum protein kinase 6 (PK6, PF3D7_1337100) (UniProt Q8IDW1); test: PfPK6 kinase inhibitors, biochemical, TCAMS library (AID 1159586); conditions: recombinant PfPK6, Kinase-Glo ATP depletion luminescence
# Plasmodium falciparum protein kinase 6 (PK6, PF3D7_1337100), sequence (Q8IDW1 1-305): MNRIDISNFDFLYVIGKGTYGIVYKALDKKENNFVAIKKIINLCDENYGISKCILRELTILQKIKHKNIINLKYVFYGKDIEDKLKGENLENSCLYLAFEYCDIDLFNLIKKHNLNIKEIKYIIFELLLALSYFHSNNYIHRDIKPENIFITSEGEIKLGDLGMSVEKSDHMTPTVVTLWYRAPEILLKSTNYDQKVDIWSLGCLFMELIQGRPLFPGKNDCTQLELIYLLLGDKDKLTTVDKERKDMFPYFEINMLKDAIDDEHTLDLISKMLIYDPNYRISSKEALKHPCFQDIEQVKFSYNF
# [7] = biological target: Protein kinase 7 (PK7), Plasmodium falciparum 3D7 (PF3D7_0213400) (UniProt Q7YTF7); test: inhibition of Plasmodium PK7 catalytic activity – biochemical, TCAMS antimalarial set, Kinase-Glo luminescence (AID 1159587); conditions: recombinant PfPK7, Kinase-Glo ATP depletion luminescence
# Protein kinase 7 (PK7), Plasmodium falciparum 3D7 (PF3D7_0213400), sequence (Q7YTF7 1-343): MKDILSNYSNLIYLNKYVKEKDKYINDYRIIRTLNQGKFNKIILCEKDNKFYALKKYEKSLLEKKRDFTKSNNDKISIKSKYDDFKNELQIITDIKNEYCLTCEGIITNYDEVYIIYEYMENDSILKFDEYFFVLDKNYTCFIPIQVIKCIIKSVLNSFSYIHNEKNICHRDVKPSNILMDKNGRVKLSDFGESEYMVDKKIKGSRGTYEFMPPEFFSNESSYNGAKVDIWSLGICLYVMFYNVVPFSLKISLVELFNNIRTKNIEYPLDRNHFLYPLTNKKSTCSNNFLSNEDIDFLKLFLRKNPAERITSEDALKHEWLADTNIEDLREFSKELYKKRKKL
# [8] = biological target: Calcium-dependent protein kinase 4 (Plasmodium falciparum (isolate 3D7)) (UniProt Q8IBS5); test: PfCDPK4 kinase inhibitors, biochemical, TCAMS library (AID 1159588; cut-off not given, nearly all actives have IC50 up to about 0.91 µM); conditions: recombinant PfCDPK4, Kinase-Glo ATP depletion luminescence
# Calcium-dependent protein kinase 4 (Plasmodium falciparum (isolate 3D7)), sequence (Q8IBS5 whole entry, looked up): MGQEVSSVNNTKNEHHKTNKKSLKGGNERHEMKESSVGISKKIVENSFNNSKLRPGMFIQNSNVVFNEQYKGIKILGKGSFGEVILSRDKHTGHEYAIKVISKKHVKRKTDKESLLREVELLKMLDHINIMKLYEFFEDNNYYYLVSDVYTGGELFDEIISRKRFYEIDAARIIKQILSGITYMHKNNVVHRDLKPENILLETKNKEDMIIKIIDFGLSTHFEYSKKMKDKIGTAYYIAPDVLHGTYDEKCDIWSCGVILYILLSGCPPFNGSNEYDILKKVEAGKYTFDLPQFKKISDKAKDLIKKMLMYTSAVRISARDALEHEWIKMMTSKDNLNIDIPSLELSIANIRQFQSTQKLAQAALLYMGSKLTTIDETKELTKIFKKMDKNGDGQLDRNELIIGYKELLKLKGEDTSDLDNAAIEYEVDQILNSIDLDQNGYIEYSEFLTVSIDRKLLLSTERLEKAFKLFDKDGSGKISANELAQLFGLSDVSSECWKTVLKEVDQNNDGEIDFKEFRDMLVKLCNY
SMILES,growth inhibition [1],inhibition [2],inhibition [3],growth inhibition [4],outcome [5],outcome [6],outcome [7],outcome [8]
COc1cc(CNc2ccc(N3CCCC3)cc2)cc(Cl)c1OC,94% (active),41%,1%,100% (active),inactive,inactive,inactive,inactive
CCN(CC)CCN(Cc1ccc(-c2ccc(Cl)cc2)cc1)C(=O)Cn1cc(CN(C)C)c(=O)nc1SCc1ccc(F)cc1,99% (active),49%,1%,99% (active),inactive,inactive,inactive,inactive
CN(Cc1cccc(C#N)c1)C1CCN(c2cc(NC(=O)c3ccc(F)cc3)ccn2)CC1,23%,4%,-1%,97% (active),inactive,inactive,inactive,inactive
CC(CCc1ccccc1)NCC(O)c1cccc(C(F)(F)F)c1 (stereo not given),98% (active),18%,4%,99% (active),inactive,inactive,inactive,inactive
CC(C)CCNC(=O)C1Cc2c([nH]c3cc(Br)ccc23)C2(CCN(CCc3ccccc3)CC2)N1 (stereo not given),48%,14%,-1%,97% (active),inactive,inactive,inactive,inactive
CCCCCCCn1c(=N)n(CC(O)c2ccc(Cl)c(Cl)c2)c2ccccc21 (stereo not given),100% (active),99% (active),2%,98% (active),inactive,inactive,inactive,inactive
O=C(NCCCN1CCCC1=O)c1cnc(N2CCC(Oc3ccccc3)CC2)c(Cl)c1,93% (active),7%,-2%,97% (active),inactive,inactive,inactive,inactive
COc1ccc2nccc(N3CCC(NCCNCc4ccc5c(n4)NC(=O)CS5)C3)c2n1 (stereo not given),5%,-4%,-4%,100% (active),inactive,inactive,inactive,inactive
Cc1noc(=O)c2ccc(NC(=O)C(O)(CSc3ccccc3)CC(C)C)cc12 (stereo not given),89% (active),-15%,0%,99% (active),inactive,inactive,inactive,inactive
O=c1ccccn1CCCC1CCCCN1 (stereo not given),-1%,-1%,0%,96% (active),inactive,inactive,inactive,inactive
